Measurements as given in the supplement of paper PMC7156485.
± gives the standard deviation of the averaged measurements.

system: HCC1569; assay: cell number relative to DMSO (% of DMSO); higher = more cells (less growth inhibition / toxicity); details: concentration: 10 µM; 24 h
In short: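 HCC1569 and TDF cells were seeded at 800 per well in 384-well plates in RPMI with 10% FBS and treated with compounds at 10 µM for 24 h at 37 °C, in triplicate. After fixation in 3.7% formaldehyde, cells were stained with a rabbit anti-H1.0 antibody, an AlexaFluor 647 secondary and DAPI, and six fields per well were imaged at ×10. H1.0 nuclear intensity or cell number is given as percent of the plate control, using the median of replicates, with HCC1569 values smoothed for positional effects.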
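Also: TDF denotes transformed human dermal fibroblasts of mesenchymal origin.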

Row | SMILES | cell number
1 | Oc1cc2c(cc1O)C(c1ccccc1)CNCC2 (racemic) | 101
2 | O=c1oc2c(O)c(O)cc3c(=O)oc4c(O)c(O)cc1c4c23 [Ellagic acid] | 102
3 | CC(C)CN(CC(O)C(Cc1ccccc1)NC(=O)OC1CCOC1)S(=O)(=O)c1ccc(N)cc1 (stereo not given) [Amprenavir] | 103
4 | O=C1CCC(N2C(=O)c3ccccc3C2=O)C(=O)N1 (racemic) | 103
5 | COc1cc2ncnc(Nc3ccc(NC(=O)c4ccccc4)cc3)c2cc1OC [Aurora Kinase Inhibitor II] | 77.8
6 | Cn1c(=O)c2[nH]cnc2n(C)c1=O [Theophylline] | 100
7 | COc1ccc2c(c1)c(CC(=O)O)c(C)n2Cc1ccc(F)cc1 [1-(4-Fluorobenzyl)-5-methoxy-2-methylindole-3-acetic acid] | 101
8 | COC(C)(C)CCCC(C)CC=CC(C)=CC(=O)O (stereo not given) [Methoprene acid] | 104
9 | Cl.Nc1nc2ccc(OC(F)(F)F)cc2s1 [Riluzole.HCl] | 101
10 | CN(C)CCCN1c2ccccc2CCc2ccc(Cl)cc21.Cl [Clomipramine hydrochloride] | 89.6
11 | COc1cc(/C=C/C(=O)O)ccc1O [Ferulic acid] | 102
12 | C[N+](C)(C)CCCCCC[N+](C)(C)C.[Cl-].[Cl-] [Hexamethonium dichloride] | 98
13 | Cl.Nc1cc(Nc2ccc(S(N)(=O)=O)cc2)ncn1 | 100
14 | COc1ccc2c(c1OC)C(=O)OC2C1c2c(cc3c(c2OC)OCO3)CCN1C (racemic) | 98.6
15 | CC1C2CCC3C4CC=C5CC(N(C)C)CCC5(C)C4CCC32CN1C (stereo not given) [Conessine] | 103
16 | CC(C)C(CO)Nc1nc(Nc2ccc(C(=O)O)c(Cl)c2)c2ncn(C(C)C)c2n1 (stereo not given) | 100
17 | Cc1ccc(Cl)c(Nc2ccccc2C(=O)[O-])c1Cl.[Na+] [sodium 2-(2,6-dichloro-3-methylanilino)benzoate] | 99.4
18 | Cl.O=C1NCC2(CCN(CCc3ccccc3)CC2)O1 [Fenspiride hydrochloride] | 98.2
19 | Cl.Cl.NCCC(=O)NCCc1cnc[nH]1 [Carcinine dihydrochloride] | 97.3
20 | CCCCCC(O)C=CC=O (racemic) | 99.2

Row | SMILES | cell number
21 | COC(=O)c1sccc1S(=O)(=O)Nc1ccc(Nc2ccccc2)cc1OC | 99.7
22 | O=C1NCN(c2ccccc2)C12CCN(CCCC(c1ccc(F)cc1)c1ccc(F)cc1)CC2 [Fluspirilene] | 82.7 ± 16
23 | O=C(Nc1c(Cl)cncc1Cl)c1ccc(OC(F)F)c(OCC2CC2)c1 | 99.9
24 | O.c1cnc2c(c1)ccc1cccnc12 [1,10-Phenanthroline monohydrate] | 77.2
25 | CCN1CCc2nc(N)oc2CC1.Cl.Cl [B-HT 933 dihydrochloride] | 99.5
26 | COC1CC(OC2C(C)C(=O)OC(C)C(C)C(OC(C)=O)C(C)C(=O)C3(CO3)CC(C)C(OC3OC(C)CC(N(C)C)C3OC(C)=O)C2C)OC(C)C1OC(C)=O (stereo not given) [Troleandomycin] | 102 ± 2.6
27 | CSc1nc(-c2ccnc(NC(C)c3ccccc3)c2)c(-c2ccc(F)cc2)[nH]1 (stereo not given) [p38 MAP Kinase Inhibitor III] | 94.8
28 | COc1cc2ncnc(Nc3ccc(OCc4ccccc4)cc3)c2cc1OC [EGFR/ErbB-2 Inhibitor] | 88.7
29 | O=C(Nc1cccc(C(F)(F)F)c1)Nc1cc(S(=O)(=O)NC2CC2)ccc1-c1ccsc1 | 91.2
30 | CCCCCCCCCCCC=CCCCCC(=O)O [6(Z)-Octadecenoic acid] | 100
31 | CCCCCC=CCC=CCC=CCCCCC(=O)O [γ-Linolenic acid (18:3 n-6)] | 99.3
32 | CCOc1cc2ncnc(Nc3cccc(Br)c3)c2cc1OCC [Compound 56] | 76.2
33 | COc1ccc(CN(CCN(C)C)c2ccccn2)cc1.O=C(O)C=CC(=O)O [Pyrilamine maleate] | 103
34 | Cl.Cl.O=C(O)COCCN1CCN(C(c2ccccc2)c2ccc(Cl)cc2)CC1 (stereo not given) [Cetirizine 2HCl] | 98.9
35 | COC(=O)[C@@H](N)Cc1ccc(O)c(O)c1.Cl [L-3,4-Dihydroxyphenylalanine methyl ester hydrochloride] | 102
36 | NC(=O)c1cc[n+](CC2=C(C(=O)[O-])N3C(=O)C(NC(=O)C(c4ccccc4)S(=O)(=O)[O-])C3SC2)cc1.[Na+] (stereo not given) [Cefsulodin sodium salt hydrate] | 99.1
37 | CCCCN1CCC(n2c(=O)[nH]c3ccccc32)CC1.O=C(O)C(=O)O [NS 521 oxalate] | 98
38 | Cc1[nH]c2ccccc2c1CCNC(=O)c1ccccc1F [2-fluoro-N-[2-(2-methyl-1H-indol-3-yl)ethyl]benzamide] | 100
39 | CC(=O)OC1(C(C)=O)CCC2C3C=C(Cl)C4=CC(=O)C5CC5C4(C)C3CCC21C (stereo not given) [Cyproterone Acetate] | 107
40 | CC(=O)OC1(C(C)=O)CCC2C3C=C(C)C4=CC(=O)CCC4(C)C3CCC21C (stereo not given) [Megestrol Acetate] | 106
